Shown are actives, neighbours in structure and some others; about 11% of the full set was active somewhere.
FLuc inh = Firefly luciferase inhibition profiling of diverse chemical library using quantitative high-throughput screening. Luciferin 4-monooxygenase (Photinus pyralis), P08659. AID 1347043, 2019. 76,000 compounds, 2.5% hits. Potency, µM (highest dose often 115 µM), actives largely listed as inhibitors. purified P. pyralis luciferase, luminescence, biochemical; further: nearly all actives have a fitted effect of over 65% in size
Target sequence (P08659 whole entry, looked up): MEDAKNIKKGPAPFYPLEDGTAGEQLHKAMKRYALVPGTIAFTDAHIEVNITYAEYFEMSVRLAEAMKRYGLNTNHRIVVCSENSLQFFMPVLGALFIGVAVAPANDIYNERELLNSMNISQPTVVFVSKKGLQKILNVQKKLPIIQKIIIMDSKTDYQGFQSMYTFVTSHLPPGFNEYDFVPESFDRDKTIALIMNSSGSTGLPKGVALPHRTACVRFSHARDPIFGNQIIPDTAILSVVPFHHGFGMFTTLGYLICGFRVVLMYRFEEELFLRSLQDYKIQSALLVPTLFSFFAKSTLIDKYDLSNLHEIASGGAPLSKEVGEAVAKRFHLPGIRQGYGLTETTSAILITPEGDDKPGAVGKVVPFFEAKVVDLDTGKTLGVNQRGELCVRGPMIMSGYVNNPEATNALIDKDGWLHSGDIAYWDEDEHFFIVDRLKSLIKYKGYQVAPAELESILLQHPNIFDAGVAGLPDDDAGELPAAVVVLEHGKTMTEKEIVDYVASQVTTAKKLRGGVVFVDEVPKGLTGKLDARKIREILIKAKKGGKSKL
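Inhibitors were tested against purified firefly luciferase in a biochemical, low-substrate format (both substrates at 10uM) and luminescence measured with a CCD imager.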
3T3 cytotox = Cytotoxic Profiling in NIH 3T3 Cell Line of Diverse Libraries Using Quantitative High-Throughput Screening; NIH 3T3 viability, CellTiter-Glo ATP luminescence, 48-72 h; Potency, µM (doses to about 96.7 µM), inactives show top-dose activity change, negative = cytotoxicity, most hits filed as inhibitors; 94,000 compounds, 4.3% hits; AID 1345082, 2018; further: nearly all actives have a fitted effect of over 55% in size
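Mouse fibroblast NIH 3T3 cells, 400 per well, received compound via pintool and were incubated for 48 or 72 hr prior to CellTiter-Glo ATP luminescence measurement.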
HEK cytotox = Cytotoxic Profiling in HEK 293 Cell Line of Diverse Libraries Using Quantitative High-Throughput Screening. 94,000 compounds, 6.6% hits. HEK 293 viability, ATP luminescence (CellTiter-Glo), 48-72 h. Potency, µM (doses to about 115 µM), for the others: top-dose activity change, negative = cytotoxicity, usual class: inhibitors; further: nearly all actives have a fitted effect of over 60% in size
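Pintool-delivered compounds were incubated with HEK 293 cells (250 cells/well) at 37 degree Celsius for 48 or 72 hr. ATP-dependent luminescence (CellTiter-Glo) then reported remaining viable cells.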
hNpr1 antagonist = Natriuretic polypeptide receptor (hNpr1) antagonism - Primary qHTS | Atrial natriuretic peptide receptor 1 (Homo sapiens), P16066 | HEK293 hNpr1 GloSensor cGMP, ANP-stimulated luminescence | Potency, µM (highest dose often 46.3 µM), without a hit: at the highest dose activity change, negative = inhibition, most hits filed as inhibitors | 76,000 compounds, 1.6% hits; calls by dose curve; further: nearly all actives have a fitted effect of over 60% in size
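HEK293 cells stably expressing human Npr1 and cGMP GloSensor pGS-40F, loaded 2 h with 2% GloSensor reagent, given compound 30 min at room temperature. Luminescence read before and 20 min after 0.1 nM hNppA.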
* = called active by the depositor; i = inactive; ? = inconclusive; . = not tested or not shown; ! = a repeat was not active; [ ] = dose if it differs, or a comment. Unless noted, the call rests on the fitted dose curve; in most records, active means well fitted curve in the direction sought with a large enough effect; inconclusive means small, poorly fitted or top-dose-only effect, or another doubt; inactive means no such curve, though single readings can be large; an effect the other way counts as inactive or inconclusive. On the % scale 0 is the no-effect control and ±100 the full control effect; potency means the concentration at half of the fitted maximal effect.

SMILES	FLuc inh	3T3 cytotox	HEK cytotox	hNpr1 antagonist
Clc1ccc(Nc2cnc3ccc(-c4ccccc4)nn23)nc1	i	?	?	?
CCOCCn1c(=O)n(Cc2c(C)noc2C)c2cc(C(=O)O)cnc21	i	0%	i	5%
C[C@@H](N)C(=O)N1CCC(C(=O)Nc2cccc(-c3cccc(Cl)c3)c2)CC1	i	28µM*	40µM*	4%
Cc1ccc(NC(=O)Cn2c(N3CCC(C)CC3)nc(C)cc2=O)c(C)c1	i	?	?	-2%
O=C(O)Cn1ccc2cc(OCC3CCN(C(=O)CCC(F)(F)F)CC3)cnc21	i	89µM*	-11%[172 µM]	-9%[70.6 µM]
O=c1cc(-c2cccnc2)oc2c(NCc3ccccc3)nccc12	?	22µM*	?	5%[70.6 µM]
CN1CCC(Oc2ccc(C(=O)NCCc3ccccn3)cn2)CC1	40µM*	-11%	-8%	-1%
COc1ccc(-c2cc(N3CCCC(NC(=O)c4ccc(N(C)C)cc4)C3)n[nH]2)cc1 (stereo not given)	7.1µM*	?	45µM*	-24%
O=C(CN1C(=O)C(Oc2ccc(F)cc2)C12CCCCC2)NCCc1ccccn1 (stereo not given)	.	-19%	-7%	.
CCOc1ccc(NC(=O)Cn2c(N3CCc4ccccc4C3)nc(C)cc2=O)cc1	i	32µM*	40µM*	-12%
CC(=O)N1CCCC(C(=O)N2CCC(c3nc4ncccc4[nH]3)CC2)C1 (stereo not given)	.	2%	i	.
COCCNC(=O)[C@@H]1CCC[C@@H](NCc2cccnc2)CN(C)C(=O)C1	i	i	i	5%[70.6 µM]
c1ccc(Cn2cc(CN3CCCC3)c(-c3ccc4c(c3)OCO4)n2)cc1	?	-28%	-19%	1%
O=C1C(Oc2ccc(F)cc2)C2(CCCCC2)N1Cc1ccc(F)cc1 (stereo not given)	.	25µM*	40µM*	.
O=[S+]([O-])(c1ccccc1)N1CC(Oc2ccc3c(c2)OCO3)C1	.	-22%	-28%	.
O=C(NCCc1cccs1)c1cccc2c1CCN2C(=O)Nc1ccccc1	16µM*	?	?	-20%
O=C(O)C[C@@H]1CCN(S(=O)(=O)c2ccc(F)cc2)C[C@@H]1CC1=NCCc2cc(F)ccc21	i	-21%	2%	-6%
CC(C)C[C@@H]1N[C@H](C(=O)NC(C)C)Cc2cn(Cc3ccncc3)c3cccc1c23	i	32µM*	?	?
CCc1nc(-c2ccc(OC3CCN(S(=O)(=O)Cc4ccccc4)C3)cc2)no1 (stereo not given)	?	?	45µM*	?
Cc1ccc(C(=O)N2CCCC3(C2)NC(=O)N(Cc2ccc(Cl)cc2)C3=O)cc1F (stereo not given)	i	-22%	?	8%
O=[S+]1([O-])NC2(CCN(Cc3cccc4ccccc34)CC2)CNc2ccccc21	i	?	40µM*	-11%
c1cc(-c2nc3c(c(NCc4cn5c(n4)SCC5)n2)CCNCC3)ccn1	i	?	20µM*	0%
O=C(NCCN[S+](=O)([O-])c1cccc(C(F)(F)F)c1)c1ccc(-c2cccc(C(F)(F)F)c2)cc1	.	28µM*	40µM*	.
OCC1(CN2CCCC2)CCN(C/C=C/c2ccccc2)CC1	i	?	35µM*	3%
CN(C)C(=O)N1CCCC(C(=O)N2CCC(c3ccccc3)CC2)C1 (stereo not given)	.	-7%	-9%	.
SMILES	FLuc inh	3T3 cytotox	HEK cytotox	hNpr1 antagonist
N#Cc1ccc(CN2CCCCCNC(=O)[C@@H]3CCC[C@@H]32)cc1	i	?	79µM*	-9%
CN(C)c1nccnc1OC1CCN(C(=O)CC2CCCC2)C1 (stereo not given)	35µM*	-7%	?	6%
CC1=C[C@@H](CNS(=O)(=O)c2ccccc2)[C@H](C(C)C)C[C@H]1CC(=O)NCc1ccc(C#N)cc1	i	?	?	-7%
NC(=O)c1cccc(-c2cc3c(cn2)CN(CCc2ccccc2)CCN3)c1	?	89µM*	?	-6%[70.6 µM]
O=C(c1ccc(Cl)nc1)N1CCC(C(=O)N2CCC(c3nc4ccncc4[nH]3)C2)CC1 (stereo not given)	.	-11%	i	.
O=C(c1nc2cccnc2n(C2CC2)c1=O)N1CCN([S+](=O)([O-])c2cccs2)CC1	.	-7%	i	.
CN(C)c1ccc(-c2nnc([C@H]3CCN(Cc4ccccn4)C3)o2)cc1	?	-28%[174 µM]	?	2%[70.6 µM]
CC(C)(Oc1nn(Cc2cccc(Cl)c2)c2ccccc12)C(=O)NCc1ccncc1	i	32µM*	?	?
COCCNC(=O)[C@H]1C[C@H](Oc2ccccc2)CN1C(=O)c1ccc(F)cc1	i	0%	4%	10%
CCCCSc1nc(N)cc(N2CCCC(C(=O)N3CCOCC3)C2)n1 (stereo not given)	i	?	-22%	-3%
Cc1csc(NC(=O)c2nc3c(o2)CCN(Cc2ccc4[nH]ccc4c2)CC3)n1	35µM*	?	100µM*	-17%[70.6 µM]
Cc1cnc(-c2ccccc2)n1C1CCN(C(=O)CC2CCCCC2)C1 (stereo not given)	.	?	-10%	.
COc1ccc(-c2cc(C(=O)NCc3c(C)cc(C)[nH]c3=O)c3c(c2)N(C(C)C)CCO3)cc1OC	i	25µM*	?	5%
COc1ccc(C(=O)N2CC(CNC(=O)N3CCCC3)C3(CCOCC3)C2)cc1F (stereo not given)	.	-10%	i	.
O=C(Cc1cccc(Cl)c1)N1CCC(c2nn(-c3ccc(F)cc3)c(=O)[nH]2)CC1	i	?	?	-23%
C=CCN1C[C@@H]2C[C@@H](C(=O)NC)N(C(=O)CCc3ccccc3)c3cccc(c32)C1=O	.	?	-10%[57.5 µM]	.
COCCN[C@@H]1C[C@@H]2c3[nH]c4ccccc4c3C[C@@H](C(=O)OC)N2[C@H](c2ccc(C(C)C)cc2)C1	i	28µM*	?	?
Cc1cccc(-c2noc([C@@H]3Cc4nc[nH]c4CN3C(=O)C3CCCCC3)n2)c1	56µM*	?	?	-1%[70.6 µM]
CCNC(=O)N1CC(C(=O)NCc2ccccc2)CC(c2ccc(F)c(C)c2)C1 (stereo not given)	i	?	?	?
O=C(Nc1ccc(F)cc1)c1ccc(Cn2ccn3nc4c(c3c2=O)CCCC4)cc1	i	-22%	-16%	0%
COc1cccc(CC(=O)N2CCCN(c3cc(-c4ccccc4)[nH]n3)CC2)c1	i	?	35µM*	-18%
CCC1Oc2ccc(NC(=O)c3ccc4c(c3)OCO4)cc2CN(Cc2ccccc2)C1=O (stereo not given)	i	-26%	89µM*	-2%
Cc1ccc(C(=O)N[C@H]2C[C@@H](c3nc(-c4ccc(C)cc4)no3)N(C)C2)cc1	i	-13%[174 µM]	-1%[172 µM]	2%[70.6 µM]
O=C(CCNc1cnc2cnccn12)NCc1ccc(F)c(Cl)c1	i	?	-21%	-13%
Cc1ccc([S+](=O)([O-])N2CCCC2C(=O)N2CCC(c3nc4ccncc4[nH]3)C2)cc1 (stereo not given)	.	0%	4%	.
